For 48 molecules, Potency and activity, negative = inhibition results are on record in PubChem BioAssay AID504332 (National Center for Advancing Translational Sciences (NCATS), 2011).

The campaign covered roughly 350,000 compounds. About 31,000 (8.9%) were called active. Where a call stands in place of a potency, no number is given. Roughly 15% stayed inconclusive and do not appear here. The sample as a whole holds a higher share of actives than the screen did. Values without a mark were called inactive. Calls follow the shape of the dose curve; as a rule, active = well fitted inhibition curve with a large enough effect; inconclusive = small, poorly fitted or top-dose-only effect; inactive = no such curve, though single readings can be large or run the other way.
Potency is read from the fitted curve at half-maximal effect.

Chain of Histone-lysine N-methyltransferase EHMT2 (Homo sapiens) (Q96KQ7 913-1193 limits assumed): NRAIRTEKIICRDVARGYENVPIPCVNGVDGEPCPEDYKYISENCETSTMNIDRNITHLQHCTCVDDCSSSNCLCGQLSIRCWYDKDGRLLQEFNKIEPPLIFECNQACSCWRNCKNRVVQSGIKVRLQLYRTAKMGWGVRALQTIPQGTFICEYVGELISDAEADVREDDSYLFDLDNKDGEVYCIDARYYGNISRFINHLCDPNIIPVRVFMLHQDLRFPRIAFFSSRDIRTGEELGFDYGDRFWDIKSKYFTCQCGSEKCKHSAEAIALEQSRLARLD

For the experiment, the target named is Histone-lysine N-methyltransferase EHMT2 (Homo sapiens) (UniProt Q96KQ7). Description: qHTS Assay for Inhibitors of Histone Lysine Methyltransferase G9a. Also: nearly all actives have a fitted effect of over 75% in size. The following applies: G9a H3K9 monomethylation, AlphaScreen, 2 h; series mostly up to 59 µM. The text has this:
Methylated lysines, on the N-terminal tails of histone proteins serve as epigenetic markers to recruit factors that can then modify local chromatin structure to lead to functional consequences. G9a and other members of the SUV39 family of the SET domain-containing superfamily of histone lysine methyltransferases (HMT) have been identified to specifically methylate Lys9 of histone H3 (H3K9). G9a catalyzes the mono- and di-methylation of H3K9 in mammalian euchromatic regions, where the resulting H3K9me2 is indicative of transcriptional repression. […] The inhibition of G9a will result in transcriptional activation and work synergistically with DNA methyltransferase and histone deacetylase inhibitors, to kill cancer cells. This qHTS assay for identification of G9a inhibitors is a chemiluminescence based AlphaScreen (PerkinElmer). Methylation of biotinylated-histone peptide is measured through specific antibody-based detection, in conjunction with streptavidin-coated donor and anti-IgG antibody-coated acceptor beads. The method is particularly well suited for detection of inhibitors acting by the desired histone peptide competitive mechanism and is applicable to testing other HMTs. Although AlphaScreen has significant advantages with its utility in a variety of epigenetic target assays, the primary screening data provided in this deposition should be used with caution due to the prevalence of screening artifacts. An AlphaScreen counterscreen is highly recommended to be run against any putative actives to eliminate non specific artifacts. Alternatively, one can use other AlphaScreen assays in PubChem to filter out promiscuous hits. Quinn et al. A chemiluminescence-based method for identification of histone lysine methyltransferase inhibitors. Mol Biosyst 6(5): 782-8. 2010. PMID: 20567762 [2] Baell,Holloway. New substructure filters for removal of pan assay interference compounds (PAINS) from screening libraries and for their exclusion in bioassays. J Med Chem. 53(7):2719-40. 2010. PMID: 20131845 NIH Molecular Libraries Probe Production Network [MLPCN] NIH Chemical Genomics Center [NCGC] Structural Genomics Consortium (SGC) NIH Grant: 5U54 MH084681-02
To each well of a 1,536w plate, 2ul of HMT enzyme (final 20nM) were added, using a nanoliter dispenser. The G9a- and GLP-inhibitor BIX-01294 (CID: 25150857) are used as an intraplate control, with a 16-point titration in duplicate. A Kalypsys pin-tool transferred 23nl of library compound solution in DMSO to each well. Following a 15 min incubation of enzyme with compounds at room temperature, 1ul mixture of b-H3K9 peptide substrate (final 500nM) and SAM cofactor (final 20uM) were added. Reactions were allowed to proceed at room temperature for 2 hours. Methylated b-H3K9 peptide product was detected with 0.5 ug/mL rabbit polyclonal anti-monomethyl histone H3K9 antibody (Abcam Inc., Cambridge, MA) and 20 ug/mL each streptavidin-coated donor and anti-rabbit IgG acceptor AlphaScreen beads. Antibody and beads were added in a 1ul dispense, for a final volume of 4ul, and plates were incubated, protected from the light, for 10 min at room temperature. Microplates were then read on an EnVision multilabel plate reader using the 1,536 plate HTS AlphaScreen aperture (excitation time 80 ms, measurement time 240 ms).
(In general: Quantitative high-throughput screening tests each substance at several concentrations.)
`C=CCN1C(=NC(=O)COc2ccccc2)SC2CS(=O)(=O)CC21` (stereo not drawn): the Potency result is “inactive”.
With `CCc1ccc(NC(=O)CN2CCSc3ccc(S(=O)(=O)N4CCCC4)cc32)cc1`, the Potency entry is “inactive”.
Turning to `O=C(Cn1c(=O)n(-c2ccc(F)cc2)c(=O)c2sc3ccccc3c21)NC1CCCC1`, the Potency result was “inactive”.
On the same count and under the same terms, the value for `COc1ccc(N(Cc2ccc(N(C)C)cc2)C(=O)c2ccc(S(C)(=O)=O)cc2)cc1` was 12.6 µM (active); that for `CC(Sc1nnc(-c2ccccc2F)n1C1CC1)C(N)=O` (stereo not drawn) was “inactive”.
Take `Cc1ccc(OC(=O)c2cncc(Br)c2)c(C)c1`: the activity, negative = inhibition is 68.2% [at 102 µM].
For the molecule `CC1CCCN(CCOCCOc2ccccc2-c2ccccc2)C1` (stereo not drawn), the Potency was 10 µM (active).
Turning to `O=c1c2ccccc2ncn1/N=C/c1ccccc1`, the activity, negative = inhibition is 8.52% [at 102 µM].
For the molecule `Cc1ccc(CSc2nc3ccsc3c(=O)n2CCC(C)C)cc1`, the Potency result was “inactive”.
With `COc1cc(C(=O)OCC(=O)N(CC(C)C)C2CCS(=O)(=O)C2)ccc1OCC(C)C` (stereo not drawn), the Potency result was “inactive”.
Still for that read-out and setting: the value for `Cc1cc(C)c(NC(=O)CCc2c(C)nc3c(c(C)nn3C(C)(C)C)c2C)c(C)c1` was “inactive”; that for `COC(=O)c1nc(NC(=O)c2ccc(F)cc2)n[nH]1` was 35.5 µM (active).
In the case of `CCCCSCCCNC(=O)C1CCC(CNS(=O)(=O)c2ccc(NC(C)=O)cc2)CC1` (stereo not drawn), the Potency result was “inactive”.
Regarding `CC(C)OC(=O)c1c(NC(=O)c2ccco2)sc2c1CCCC2`, the Potency entry was “inactive”.
For `COc1ccc(Nc2oc(-c3ccccc3Cl)nc2C#N)cc1`, the Potency entry was “inactive”.
In the case of `Cc1ccc(-c2nc(CS(=O)(=O)CC(=O)NCc3ccccc3Cl)c(C)o2)cc1`, the Potency result was “inactive”.
In the case of `CCC1S/C(=N/N=C/c2ccco2)NC1=O` (stereo not drawn), the Potency entry was “inactive”.
Same read-out and setting: the value for `Cc1c(Cl)cccc1NC(=O)C1CCCN(C(=O)c2cnn(-c3ccccc3)c2-n2cccc2)C1` (stereo not drawn) was “inactive”; that for `COc1ccc(CCNc2ncnc3c2nnn3Cc2ccccc2)cc1` was “inactive”; that for `C=CCn1c(-c2ccc3[nH]c(C)c(C)c3c2)n[nH]c1=S` was 1 µM (active).
As to `CCN1CCN(c2ccc(S(=O)(=O)N3CCCCC3)cc2NC(=O)c2cccc(NC(C)=O)c2)CC1`, the Potency was 50.1 µM (active).
Turning to `COc1ccc(-c2cc(C(=O)NCCCN3CCOCC3)no2)cc1`, the Potency result was “inactive”.
The same measure, in the same setting: the value for `CCOc1ccc(N(C(=O)c2snc(C(N)=O)c2N)C(C(=O)NCC2CCCO2)c2c[nH]c3ccccc23)cc1` (stereo not drawn) was 39.8 µM (active).
On to `O=C(c1ccc2c(c1)N(Cc1ccccc1F)C(=O)c1ccccc1S2(=O)=O)N1CCOCC1`, for which the Potency result is “inactive”.
As for `CCn1cc(CN2CCN(CC(C)(C)C)C(CCO)C2)c2ccccc21` (stereo not drawn), the Potency is 50.1 µM (active).
For `Cc1ccc(C)c(-n2ccnc2SCC(N)=O)c1`, the activity, negative = inhibition is 23.6% [at 12.7 µM].
Consider `COc1ccc(-c2csc(NC3OC(=O)c4ccccc43)n2)cc1` (stereo not drawn), for which the Potency entry is “inactive”.
On the same count and under the same terms, the value for `CCOC(=O)/C=C/C(=O)OCC(=O)NC(c1ccccc1)c1ccccc1` was “inactive”; that for `COc1ccc2oc(-c3ccc(C)c(NC(=O)c4sc5ccccc5c4Cl)c3)nc2c1` was “inactive”; that for `COc1ccc(OC)c(-c2nc(C(N)=O)c3c(n2)n(-c2ccc4c(c2)OCO4)c(=O)n3C)c1` was “inactive”.
On to `COc1ccc(F)cc1S(=O)(=O)Nc1ccc2c(c1)OCO2`, for which the Potency entry was “inactive”.
In the case of `CC(=O)Nc1nc2ccccc2n1Cc1ccc(C)cc1`, the Potency entry was “inactive”.
Regarding `CCOc1ccccc1NC(=S)NC(=O)CCc1ccccc1`, the Potency result is “inactive”.
As for `CCC(=O)N1CCc2cc(S(=O)(=O)NC(Cc3ccccc3)C(=O)NCc3ccc(C)cc3)ccc21` (stereo not drawn), the Potency result is “inactive”.
Take `CCC(CC)c1nnc(NC(=O)c2nn(C)c(=O)c3ccccc23)s1`: the activity, negative = inhibition is 1.31% [at 102 µM].
For `COc1cc(NC(=O)Nc2ccc(C)cc2)cc([N+](=O)[O-])c1`, the activity, negative = inhibition was 9.42% [at 2.33 µM].
Take `Cc1ccccc1C(OCC(O)CN1CCCCC1CCO)c1ccccc1` (stereo not drawn): the Potency entry is “inactive”.
In the case of `COc1cc2nc(Cl)nc(NCCO)c2cc1OC`, the Potency entry was “inactive”.
Same read-out and setting: the value for `COc1cc2[nH]c(=O)n(Cc3ccc(C(=O)NCc4ccc(C)cc4)cc3)c(=O)c2cc1OC` was “inactive”; that for `CCOc1ccc(N=Cc2c(O)n(-c3cccc(C)n3)c(=O)c3ccccc23)cc1` was “inactive”.
For the molecule `CCCCCC(=O)Nc1ccc(S(=O)(=O)Nc2ccc(Cl)nn2)cc1`, the Potency result was “inactive”.
As for `C(=N/N1CCN(c2ccccc2)CC1)/c1cccs1`, the Potency was 10 µM (active).
For `Cc1ccc(Nc2ccc(C(N)=O)cc2[N+](=O)[O-])cc1`, the Potency result is “inactive”.
On to `O=C1CC(c2nnc(Cc3ccc(Cl)cc3)o2)CN1c1ccccc1` (stereo not drawn), for which the Potency entry is “inactive”.
For `O=C(CSc1nc(-c2ccco2)cc(C(F)(F)F)n1)N1CCc2ccccc2C1`, the Potency was 12.6 µM (active).
On to `Cc1cccc(C)c1N1CCN(S(=O)(=O)N2CCCCC2)CC1`, for which the activity, negative = inhibition is 50.4% [at 102 µM].
`CC1CCCCC12NC(=O)N(CC(=O)Nc1ccc(S(=O)(=O)Nc3ncccn3)cc1)C2=O` (stereo not drawn): the activity, negative = inhibition is -10.5% [at 12.7 µM].
As to `CN(C)C(CNC(=O)c1ccc(OCc2cn3ccccc3n2)cc1)c1ccco1` (stereo not drawn), the Potency entry was “inactive”.
